The values that follow come from PubChem BioAssay (NCI).

Where “and” joins values, the source holds several entries; their conditions need not be identical. Identical values can stand only once. About 83,000 compounds went through this panel and 20% of them were active in at least one assay; those are over-represented in the sample as a whole.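 Results are percent growth after 48 hours of single-concentration exposure. 100 means growth as in untreated cells, lower positive values show inhibition; negative values down to -100 show cell death.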 Some compounds were tested as several samples or in several runs, with calls that do not always agree. Calls of active or inactive are those of the source. How the source made its calls: active means growth percent below 10; inactive means the rest.

Some test systems named below: NCI-H23 lung; NCI-H226 lung; NCI-H322M lung; HOP-62 NSCLC; NCI-H460 lung; HOP-92 NSCLC; NCI-H522 lung; A549/ATCC NSCLC; 786-0 renal; COLO 205 colon.
Common to all, as to assay: NCI-60 one-dose screen, 48 h (100 = growth as untreated, 0 = no growth, -100 = all killed)
What all share (conditions): 10 µM

In the case of `O=[N+]([O-])c1cc[n+]([O-])cc1`, the growth is 100% (inactive) in the test with NCI-H23 lung; 105% (inactive) in the test with NCI-H226 lung; 133% (inactive) in the test on NCI-H322M lung; 131% (inactive) with HOP-62 NSCLC; 103% (inactive) with NCI-H460 lung; 116% (inactive) in the test with HOP-92 NSCLC. For the same compound, the growth in the test on NCI-H522 lung is 83.1% (inactive); in the test on A549/ATCC NSCLC, 101% (inactive); in the test with 786-0 renal, 106% (inactive); in the test with COLO 205 colon, 117% (inactive).

As for `Cc1ccc(Sc2ccccc2N)cc1`, the growth is 72.3% (inactive) in the test with NCI-H23 lung; 106% (inactive) with NCI-H226 lung; 105% (inactive) in the test with NCI-H322M lung; 100% (inactive) in the test with HOP-62 NSCLC; 41.3% (inactive) in the test with NCI-H460 lung; 101% (inactive) in the test on HOP-92 NSCLC. For the same compound, the growth with NCI-H522 lung was 71.4% (inactive); in the test on A549/ATCC NSCLC, 96% (inactive); with 786-0 renal it was 108% (inactive); in the test with COLO 205 colon, 96.8% (inactive).

For `Cc1cc(N(CCOS(C)(=O)=O)CCOS(C)(=O)=O)ccc1C=Nc1ccc(-c2nc(Cc3ccccc3)sc2C)cc1`, the growth with NCI-H23 lung was 31% (inactive); in the test with NCI-H226 lung, 61.6% (inactive); in the test on NCI-H322M lung it was -18.9% (active); in the test on HOP-62 NSCLC it was 36% (inactive); in the test on NCI-H460 lung, -38.3% (active); in the test with NCI-H522 lung, -91.3% (active). For the same compound, the growth in the test with A549/ATCC NSCLC was 34.8% (inactive); in the test on 786-0 renal, 13.8% (inactive); in the test on COLO 205 colon, -71.3% (active).

With `C=C1C(=O)OC2CC1C(OC(C)=O)C/C(C)=C/CC/C(C)=C\CCC2(C)O` (centres undefined), the growth in the test with NCI-H23 lung is 11.1% (inactive); with NCI-H226 lung, 15.9% (inactive); in the test with NCI-H322M lung, 67.3% (inactive); in the test with HOP-62 NSCLC it was 106% (inactive); with NCI-H460 lung it was 21.7% (inactive); in the test on HOP-92 NSCLC, -28.6% (active). The growth is -83.9% (active) in the test with NCI-H522 lung, 64.1% (inactive) in the test with A549/ATCC NSCLC, 38.9% (inactive) in the test with 786-0 renal and 0.7% (active) with COLO 205 colon.

As for `CN(C)CCOC1(Cc2ccc(Cl)cc2Cl)CCC(C(C)(C)C)CC1` (centres undefined), the growth is 33.4% (inactive) and 36.7% (inactive) with NCI-H23 lung; 53% (inactive) and 33.9% (inactive) in the test on NCI-H226 lung; 70% (inactive) and 76.3% (inactive) with NCI-H322M lung; 39.8% (inactive) and 42.1% (inactive) with HOP-62 NSCLC; -65.8% (active) and -61.2% (active) in the test on NCI-H460 lung; 47.9% (inactive) and 43% (inactive) in the test on HOP-92 NSCLC. Further, the growth is 9.54% (active) and 48.6% (inactive) with NCI-H522 lung; 38.9% (inactive) and 21.1% (inactive) in the test with A549/ATCC NSCLC; 51.2% (inactive) and 24.3% (inactive) in the test on 786-0 renal; -89.2% (active) and -87.9% (active) in the test with COLO 205 colon.

Take `CC1=CC(=C(c2ccc(N)cc2)c2ccc(N)cc2)C=CC1=N`: the growth with NCI-H23 lung was 29.7% (inactive) and 44.7% (inactive); in the test with NCI-H226 lung it was 17% (inactive) and 51.4% (inactive); in the test with NCI-H322M lung it was 26.3% (inactive) and 38.5% (inactive); in the test with HOP-62 NSCLC it was 31.4% (inactive) and 20.6% (inactive); in the test on NCI-H460 lung it was 6.34% (active); in the test with HOP-92 NSCLC, 2.19% (active) and 63% (inactive). The growth in the test on NCI-H522 lung was -8.93% (active) and 60.9% (inactive); with A549/ATCC NSCLC, 14.1% (inactive) and 16.9% (inactive); with 786-0 renal it was 23.5% (inactive) and 42.8% (inactive); with COLO 205 colon, -8.22% (active) and -56.6% (active).

Turning to `COc1ccc(C(=O)C(CN(C)C)CN(C)C)cc1`, the growth is 96.1% (inactive) in the test with NCI-H23 lung; 113% (inactive) with NCI-H226 lung; 98% (inactive) in the test on NCI-H322M lung; 97.9% (inactive) with HOP-62 NSCLC; 102% (inactive) in the test on NCI-H460 lung; 44% (inactive) with HOP-92 NSCLC. The growth is -54.1% (active) in the test with NCI-H522 lung, 118% (inactive) in the test with A549/ATCC NSCLC, 87.8% (inactive) in the test on 786-0 renal and -75.3% (active) in the test on COLO 205 colon.

On to `C#CCN(Cc1ccc2nc(N)[nH]c(=O)c2c1)c1ccc(C(=O)NC(CCC(=O)O)C(=O)O)cc1` (centres undefined), for which the growth in the test with NCI-H23 lung was 99.2% (inactive); with NCI-H226 lung it was 80.8% (inactive); in the test with NCI-H322M lung it was 90.3% (inactive); with HOP-62 NSCLC, 82.3% (inactive); in the test on NCI-H460 lung, 80.1% (inactive); in the test on HOP-92 NSCLC it was 86.9% (inactive). The growth in the test with NCI-H522 lung is 80.2% (inactive); with A549/ATCC NSCLC, 95% (inactive); in the test on 786-0 renal it was 12% (inactive); with COLO 205 colon, 67.4% (inactive).
